# According to the supplement of paper PMC12636033:
# ± gives the standard deviation of the averaged measurements. Whole data set: some 33,000 sequences, median “E-score (rank enrichment, -0.5 to 0.5)” near -0.0068, cut for the highest 2% near 0.24. The sample as a whole holds a higher share of the highest values than the screen did.
# Test system: muMax20 (Max(13-93) K31hArg/K57hArg, M65Nle)
# Test: PBM 8-mer E-score (E-score (rank enrichment, -0.5 to 0.5)); higher = stronger preferential binding
# Experimental: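 Protein binding microarray (universal PBM chip covering all 10-mers in fixed probe flanks) with chemically synthesized human Max(13-93) bHLH-LZ analogs (not full-length Max) bearing noncanonical residues (hArg, Tha, Aib, Nle at 65) and aromatic Cys staples. Read-out per 8-mer (and its reverse complement): E-score (rank-based enrichment, -0.5 to 0.5) and Z-score of median probe intensity.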
row,Sequence,PBM 8-mer E-score
1,ATATGATG,0.193 ± 0.013
2,CAATTCCA,-0.00806 ± 0.02
3,CAAGGTAA,0.0156 ± 0.05
4,ACCACCGG,-0.2177 ± 0.00071
5,CACGTATC,0.158 ± 0.0092
6,ATCTCCAT,0.0165 ± 0.085
7,AGGGTGCG,-0.107 ± 0.027
8,ATAGAAGC,0.041 ± 0.086
9,GCAGGTCA,-0.191 ± 0.0023
10,GTTGCGCA,-0.0795 ± 0.002
11,ACTAATAG,0.191 ± 0.025
12,ACACCCGG,-0.144 ± 0.016
13,AGAATCGA,-0.018 ± 0.077
14,ATACAAAG,0.136 ± 0.09
15,ATTAATCC,0.154 ± 0.022
16,ACATATCG,0.046 ± 0.074
17,AACAAATT,0.269 ± 0.049
18,AAGCGTCC,-0.0322 ± 0.057
19,GCCGCCCA,-0.267 ± 0.094
20,ACTGATGG,-0.0638 ± 0.09
21,AATTGCCT,0.00671 ± 0.018
22,GCACATGA,0.256 ± 0.095
23,AAGCATGC,0.254 ± 0.074
24,CATGTATA,0.228 ± 0.034
25,ATATTTTA,0.203 ± 0.0096

row,Sequence,PBM 8-mer E-score
1,TCCCCGCA,-0.0761 ± 0.035
2,CTGTATAA,0.191 ± 0.029
3,ATACTTTA,0.279 ± 0.0074
4,AATATAAT,0.156 ± 0.065
5,CGCCCTGA,-0.0272 ± 0.05
6,ATCTCCGG,-0.11 ± 0.16
7,GTCGAGGA,-0.115 ± 0.0082
8,CTTATATA,0.226 ± 0.043
9,CTCTTGAC,-0.0583 ± 0.0029
10,AAAGACGA,0.246 ± 0.0064
11,AAACGCGA,0.0862 ± 0.15
12,CACGCGGC,0.281 ± 0.064
13,AACCATTG,-0.0386 ± 0.14
14,ATCGGTGC,-0.0954 ± 0.028
15,AATGCAAC,0.197 ± 0.047
16,CACTACAA,0.152 ± 0.021
17,CCCGCCCA,0.317 ± 0.073
18,CAAGGTGG,-0.0168 ± 0.088
19,ACGTGTTC,0.292 ± 0.0076
20,ACGCACGC,0.174 ± 0.014
21,AAACGAGA,0.18 ± 0.13
22,CAAGCCAA,-0.034 ± 0.1
23,AGAACTAC,0.126 ± 0.015
24,CAGAGTGA,0.00192 ± 0.0028
25,ATTAACAA,0.246 ± 0.052

row,Sequence,PBM 8-mer E-score
1,GCTTTTTA,0.292 ± 0.084
2,AAATATTC,0.249 ± 0.0014
3,AACTCAGT,-0.0615 ± 0.032
4,TACTACAA,0.286 ± 0.0027
5,TAGTACTA,0.0405 ± 0.17
6,ATAGTAGA,0.253 ± 0.031
7,TAGGCCCA,-0.123 ± 0.016
8,AGCCTATA,0.25 ± 0.083
9,GGGGCGGA,0.0311 ± 0.065
10,GAGGACCC,-0.228 ± 0.037
11,GTATGGGA,-0.111 ± 0.019
12,ATAGAAAT,0.15 ± 0.089
13,AAACTTGC,0.203 ± 0.058
14,AGATAGAG,-0.0243 ± 0.056
15,CAAATGGA,-0.0819 ± 0.12
16,ATAATTTG,0.167 ± 0.077
17,AGACTGGG,-0.147 ± 0.064
18,ATCGTAAG,0.00053 ± 0.19
19,CGAACAGA,-0.107 ± 0.056
20,ACGTGATA,0.33 ± 0.082
21,CTTAGTAA,0.0409 ± 0.1
22,GATAGCGA,-0.086 ± 0.082
23,CCACAACA,-0.0271 ± 0.0066
24,ACGTGGCG,0.165 ± 0.085
25,CTTATGGA,-0.0576 ± 0.026

row,Sequence,PBM 8-mer E-score
1,AAAGAAAG,0.084 ± 0.006
2,ATATACTC,0.128 ± 0.077
3,CTATATGC,0.238 ± 0.043
4,AAAATGGG,-0.088 ± 0.024
5,ATACCTAC,0.129 ± 0.12
6,AAGGGAAG,0.201 ± 0.074
7,CACATATG,0.131 ± 0.036
8,AATATTCG,0.134 ± 0.0048
9,GAACGTGA,-0.00796 ± 0.078
10,GGAGGGCA,0.044 ± 0.11
11,CATATAAG,0.154 ± 0.076
12,AATAAATC,0.0155 ± 0.081
13,AATATAAA,0.324 ± 0.012
14,AAAAAGCT,0.272 ± 0.099
15,GAAACATA,0.249 ± 0.1
16,AACAACAA,0.243 ± 0.0063
17,CGAACCTC,0.00719 ± 0.0044
18,CCTTATTC,-0.029 ± 0.059
19,CAATATTC,0.0728 ± 0.011
20,ATTATACA,0.174 ± 0.083
21,AGTAGTAA,0.151 ± 0.057
22,CTATATAG,0.134 ± 0.082
23,AGATATGA,0.028 ± 0.0086
24,AATTTATA,0.247 ± 0.059
25,ACAATAAA,0.275 ± 0.025

row,Sequence,PBM 8-mer E-score
1,CCTTGTAC,0.176 ± 0.15
2,AGCATAAA,0.158 ± 0.013
3,CATGTTGA,0.193 ± 0.044
4,AATTGATC,0.0857 ± 0.087
5,ATTTAGAC,0.0494 ± 0.067
6,ACATTTAG,0.136 ± 0.066
7,AAGACACA,0.1216 ± 0.00079
8,GCCTGTTA,0.0517 ± 0.1
9,ATCCTGAC,-0.115 ± 0.039
10,CGACAGCG,-0.213 ± 0.1
11,ATGCATCA,0.276 ± 0.059
12,CAAGAACA,-0.0329 ± 0.2
13,AAAAGCAC,0.162 ± 0.061
14,CACAAAAC,0.165 ± 0.027
15,CTGTGATA,-0.0301 ± 0.17
16,TGTATACA,0.335 ± 0.051
17,ACTATTAG,-0.0835 ± 0.051
18,TGTATAAA,0.207 ± 0.0065
19,ACCCACGT,0.341 ± 0.11
20,CCAAGTGA,-0.0263 ± 0.0041
21,ACACGCGT,0.238 ± 0.014
22,ATAGAATA,0.245 ± 0.029
23,ATCTCAAT,0.0437 ± 0.22
24,ATAAAACG,0.194 ± 0.02
25,TTGTACAA,0.284 ± 0.073

row,Sequence,PBM 8-mer E-score
1,ATACGTAT,0.308 ± 0.0025
2,ATTGACCG,0.0179 ± 0.099
3,AACAAGTT,0.0361 ± 0.093
4,ACACGTAT,0.218 ± 0.052
5,TCTTATAA,0.115 ± 0.051
6,AACCCCCA,-0.337 ± 0.0059
7,ACGTGCAT,0.33 ± 0.053
8,AATGCGAT,0.019 ± 0.029
9,AGTTGGGG,0.0207 ± 0.062
10,GCATGTTA,0.116 ± 0.14
11,CCTCCCTA,-0.153 ± 0.075
12,GCACGTAC,-0.051 ± 0.064
13,AATGTTGG,0.0876 ± 0.073
14,GTGAATTA,0.191 ± 0.067
15,GAAACATC,0.0279 ± 0.095
16,CGGAGCAC,-0.157 ± 0.021
17,CCTAATAA,0.103 ± 0.096
18,TAACTATA,0.303 ± 0.0032
19,AAACGGAA,-0.0336 ± 0.073
20,ACGGTGTG,-0.143 ± 0.056
21,CAAAGCTC,-0.178 ± 0.079
22,ACCAATCT,-0.0171 ± 0.067
23,AAACACGC,0.198 ± 0.0045
24,CCATGGTC,-0.1574 ± 0.0011
25,AATAGGGA,0.142 ± 0.022

row,Sequence,PBM 8-mer E-score
1,CGCCATTA,-0.0752 ± 0.029
2,AATAATCC,0.0218 ± 0.0033
3,AATAAACC,0.175 ± 0.022
4,AACAGGGA,0.0422 ± 0.055
5,ACTGTCTA,0.0515 ± 0.052
6,ACGTGCAA,0.251 ± 0.095
7,ATTAGATA,0.262 ± 0.057
8,AACATATA,0.286 ± 0.079
9,CTATGTGC,0.175 ± 0.034
10,GGGCTAAC,-0.0713 ± 0.048
11,CACAGGCC,-0.118 ± 0.0028
12,CAAGAAGG,0.158 ± 0.048
13,GCGTGGAC,0.0607 ± 0.05
14,CAGCGCAC,-0.171 ± 0.087
15,AAGTATAC,0.259 ± 0.043
16,CAGTGGGA,-0.0398 ± 0.11
17,TACATGTA,0.157 ± 0.069
18,ATAAGGTC,0.218 ± 0.028
19,ATCTCAAG,-0.0469 ± 0.0077
20,CAAGATAA,0.253 ± 0.064
21,CTATACCC,-0.0276 ± 0.12
22,ACTACAAG,0.135 ± 0.062
23,AAGTCACA,0.029 ± 0.056
24,CGAAAATA,0.00928 ± 0.085
25,GATCTTGA,0.101 ± 0.013
